Results reported in PubChem BioAssay (NCATS).
Results filed as inconclusive are left out. Calls of active or inactive are those of the source. Calls come from the whole dose curve; as a rule, active = well fitted inhibition curve with a large enough effect; inconclusive = small, poorly fitted or top-dose-only effect; inactive = flat fitted curve, though single readings scatter.

Legend:
Assay in all cases: qHTS profiling for inhibitors of Plasmodium falciparum proliferation (AID 504749); note: nearly all actives have a fitted effect of over 60% in size
Conditions in all cases: P. falciparum in erythrocytes, SYBR Green DNA, 72 h; series mostly up to 28.7 µM
CP250 = test system: CP250
Procedure, shortened: (§1)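 P. falciparum-infected erythrocytes (0.3% parasitemia, 2.5% hematocrit) incubated with compound 72 h at 37 C, 5% CO2. Parasite DNA detected by SYBR Green after lysis, overnight at room temperature; normalised to 0.29 uM artemisinin and DMSO.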

CP252 = test system: CP252
Procedure, shortened: as §1

CP256 = test system: CP256
Procedure, shortened: as §1

CP260 = test system: CP260
Procedure, shortened: as §1

CP262 = test system: CP262
Procedure, shortened: as §1

CP265 = test system: CP265
Procedure, shortened: as §1

CP266 = test system: CP266
Procedure, shortened: as §1

CP268 = test system: CP268
Procedure, shortened: as §1

CP269 = test system: CP269
Procedure, shortened: as §1

CP286 = test system: CP286
Procedure, shortened: as §1

Measured: Potency

CC(C)CCCCCCc1ccc(O)cc1
inactive: all assays above

CCOC(=S)SSC(=S)OCC
inactive: all assays above

CC1CC(OC(=O)C(O)c2ccccc2)CC(C)(C)C1 (stereo not given)
inactive: all assays above

O=C1c2ccccc2C(=O)c2c1ccc(O)c2O
inactive: all assays above

CC(=O)N[C@@H]1C(O[C@H]2O[C@H](C(=O)O)C(O)[C@H](O)[C@H]2O)[C@H](O)[C@@H](CO)O[C@H]1O[C@@H]1C(C(=O)O)O[C@@H](O[C@H]2[C@H](O)[C@@H](CO)OC(O)[C@@H]2NC(C)=O)[C@H](O)[C@H]1O (stereo not given in full)
inactive: all assays above

CCCCC(CC)COS(=O)(=O)O (stereo not given)
inactive: all assays above

C=CCCCCCCCCC(=O)OC
inactive: all assays above

COC(=O)[C@@H](N)CS
inactive: all assays above

NC(=O)[C@@H]1CCCN1C(=O)[C@H](Cc1cnc[nH]1)NC(=O)[C@@H]1CCC(=O)N1
inactive: all assays above

CC(/C=C/C=C(\C)C(=O)O[C@@H]1O[C@H](CO[C@@H]2O[C@H](CO)[C@@H](O)[C@H](O)[C@H]2O)[C@@H](O)[C@H](O)[C@H]1O)=C\C=C\C=C(C)\C=C\C=C(/C)C(=O)O[C@@H]1O[C@H](CO[C@@H]2O[C@H](CO)[C@@H](O)[C@H](O)[C@H]2O)[C@@H](O)[C@H](O)[C@H]1O
inactive: all assays above

Cc1ccc(S(=O)(=O)NCl)cc1
inactive: all assays above

C=C(C)C1CC=C(C)CC1 (stereo not given)
inactive: all assays above

CN1C(=O)C[C@@H](C(=O)N[C@@H](Cc2cnc[nH]2)C(=O)N2CCC[C@H]2C(N)=O)NC1=O
inactive: all assays above

NC(=O)[C@H]1O[C@@H](O)[C@H](O)[C@@H](O)[C@@H]1O
inactive: all assays above

CCCCCc1ccc(C)cc1O
inactive: all assays above

O=C(OC1C[C@@H]2CC3C[C@H](C1)N2CC3=O)c1c[nH]c2ccccc12 (stereo not given in full)
inactive: all assays above

O=C(O)COc1ccccc1/C=N/NC(=O)c1ccncc1
inactive: all assays above

NC(N)=O
inactive: all assays above

COC(=O)CCC[N+](C)(C)C
inactive: all assays above

C=Cc1ccc(S(=O)(=O)O)cc1
inactive: all assays above

Cc1ccc(C(C)(C)c2ccc(C)cc2)cc1
inactive: all assays above

CN1CCC(OC(=O)C(Oc2ccc(Cl)cc2)Oc2ccc(Cl)cc2)CC1
inactive: all assays above

O=C(O)Cc1nn(Cc2ccc(Br)cc2F)c(=O)c2ccccc12
inactive: all assays above

CC(=O)Oc1cccc2c1C(=O)c1c(OC(C)=O)cc(C(=O)O)cc1C2=O
inactive: all assays above

CN1c2c(nc(N)[nH]c2=O)NCC1CNc1ccc(C(=O)NC(CCC(=O)O)C(=O)O)cc1 (stereo not given)
inactive: all assays above

CCN(CC)C(=S)S
inactive: all assays above

Nc1nc(=O)n([C@@H]2CS[C@H](CO)O2)cc1F
inactive: all assays above

Nc1ncnc2c1ncn2CCOCP(=O)(O)O
inactive: all assays above

CC(=O)Nc1ccc(OC(=O)c2ccccc2O)cc1
inactive: all assays above
